About 83,000 compounds went through this panel and 20% of them were active in at least one assay; those are over-represented in the sample as a whole.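 Single-concentration screen, 48 h exposure, 96-well plates. Endpoint: percent growth. Below 10 = active.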 Activity calls are given as the source filed them.
What was measured:
Assay in all cases: NCI-60 one-dose screen, 48 h (100 = growth as untreated, 0 = no growth, -100 = all killed)
Settings in all cases: 10 µM unless noted
NCI-H23 lung = tested on: NCI-H23 lung
NCI-H226 lung = tested on: NCI-H226 lung
NCI-H322M lung = tested on: NCI-H322M lung
HOP-62 NSCLC = tested on: HOP-62 NSCLC
NCI-H460 lung = tested on: NCI-H460 lung
HOP-92 NSCLC = tested on: HOP-92 NSCLC
NCI-H522 lung = tested on: NCI-H522 lung
A549/ATCC NSCLC = tested on: A549/ATCC NSCLC
786-0 renal = tested on: 786-0 renal
COLO 205 colon = tested on: COLO 205 colon
DU-145 prostate = tested on: DU-145 prostate
K-562 leukemia = tested on: K-562 leukemia
MALME-3M melanoma = tested on: MALME-3M melanoma
MDA-MB-231 breast = tested on: MDA-MB-231 breast
SF-268 CNS = tested on: SF-268 CNS
SF-295 CNS = tested on: SF-295 CNS
SF-539 CNS = tested on: SF-539 CNS
UACC-257 melanoma = tested on: UACC-257 melanoma
M14 melanoma = tested on: M14 melanoma

Measured: growth

O=C(N/N=C/c1ccc(O)c(O)c1)c1sc2ccccc2c1Cl
inactive: NCI-H23 lung 97% | NCI-H226 lung 68.8% | NCI-H322M lung 98.5% | HOP-62 NSCLC 81.7% | NCI-H460 lung 46% | HOP-92 NSCLC 49.7% | NCI-H522 lung 95% | A549/ATCC NSCLC 96.3% | 786-0 renal 65.2% | COLO 205 colon 53.5% | DU-145 prostate 108% | K-562 leukemia 95.9% | MALME-3M melanoma 96.8% | MDA-MB-231 breast 101% | SF-268 CNS 77.9% | SF-295 CNS 114% | SF-539 CNS 52.2% | UACC-257 melanoma 111% | M14 melanoma 97.7%

CN1CCN(c2cnc(C(=O)Nc3cc(F)cc4cccnc34)cn2)CC1
inactive: NCI-H23 lung 39.6% | NCI-H226 lung 90.1% | NCI-H322M lung 83.9% | HOP-62 NSCLC 98.6% | NCI-H460 lung 103% | HOP-92 NSCLC 79.1% | NCI-H522 lung 22% | A549/ATCC NSCLC 92.4% | 786-0 renal 56% | COLO 205 colon 21.2% | DU-145 prostate 72.3% | K-562 leukemia 16.9% | MALME-3M melanoma 42.2% | MDA-MB-231 breast 33.4% | SF-268 CNS 93.7% | SF-295 CNS 94.3% | SF-539 CNS 71.8% | UACC-257 melanoma 44.8% | M14 melanoma 51.4%

CN1C(=O)N(C)C2NC(N/N=C/c3ccccc3)=NC21 (stereo not given)
inactive: NCI-H23 lung 100% | NCI-H226 lung 95% | NCI-H322M lung 94.5% | HOP-62 NSCLC 94.5% | NCI-H460 lung 103% | HOP-92 NSCLC 102% | NCI-H522 lung 104% | A549/ATCC NSCLC 100% | 786-0 renal 104% | COLO 205 colon 106% | DU-145 prostate 108% | K-562 leukemia 107% | MALME-3M melanoma 97.9% | MDA-MB-231 breast 104% | SF-268 CNS 99.8% | SF-295 CNS 101% | SF-539 CNS 94.9% | UACC-257 melanoma 98.8% | M14 melanoma 98.8%

COc1ccc(-c2cnc(N)nc2-c2ccc(OC)cc2O)cc1
inactive: NCI-H23 lung 92.5% | NCI-H226 lung 99.8% | NCI-H322M lung 90.4% | HOP-62 NSCLC 110% | NCI-H460 lung 89.8% | HOP-92 NSCLC 57.8% | NCI-H522 lung 79.6% | A549/ATCC NSCLC 93.1% | 786-0 renal 90% | COLO 205 colon 113% | DU-145 prostate 99.2% | K-562 leukemia 80.4% | MALME-3M melanoma 126% | MDA-MB-231 breast 99.4% | SF-268 CNS 107% | SF-295 CNS 101% | SF-539 CNS 88.1% | UACC-257 melanoma 112% | M14 melanoma 109%

CCC(C)C(N)C(=O)NNc1n[nH]c(=S)n1N (stereo not given)
inactive: NCI-H23 lung 102% | NCI-H226 lung 101% | NCI-H322M lung 105% | HOP-62 NSCLC 105% | NCI-H460 lung 103% | HOP-92 NSCLC 97.6% | NCI-H522 lung 89% | A549/ATCC NSCLC 102% | 786-0 renal 102% | COLO 205 colon 116% | DU-145 prostate 109% | K-562 leukemia 102% | MALME-3M melanoma 101% | MDA-MB-231 breast 101% | SF-268 CNS 98.2% | SF-295 CNS 103% | SF-539 CNS 94.7% | UACC-257 melanoma 99.4% | M14 melanoma 100%

COc1ccc(NS(=O)(=O)c2ccc(C)cc2)c([N+](=O)[O-])c1
inactive: NCI-H23 lung 96.6% | NCI-H226 lung 90.8% | NCI-H322M lung 94% | HOP-62 NSCLC 97.3% | NCI-H460 lung 106% | HOP-92 NSCLC 83.5% | NCI-H522 lung 87.9% | A549/ATCC NSCLC 99.7% | 786-0 renal 107% | COLO 205 colon 112% | DU-145 prostate 111% | K-562 leukemia 93.2% | MALME-3M melanoma 96.2% | MDA-MB-231 breast 96% | SF-268 CNS 101% | SF-295 CNS 110% | SF-539 CNS 110% | UACC-257 melanoma 98.7% | M14 melanoma 109%

Nc1nc(N)nc(NCc2ccccc2)n1
inactive: NCI-H23 lung 97.1% | NCI-H226 lung 95.4% | NCI-H322M lung 95.4% | HOP-62 NSCLC 105% | NCI-H460 lung 109% | HOP-92 NSCLC 108% | NCI-H522 lung 99.3% | A549/ATCC NSCLC 101% | 786-0 renal 102% | COLO 205 colon 119% | DU-145 prostate 112% | K-562 leukemia 89.3% | MALME-3M melanoma 108% | MDA-MB-231 breast 108% | SF-268 CNS 100% | SF-295 CNS 100% | SF-539 CNS 100% | UACC-257 melanoma 110% | M14 melanoma 107%

N/C(=N\N=C\c1cc2ccccc2[nH]1)N/N=C/c1cc2ccccc2[nH]1
inactive: NCI-H23 lung 96.3% | NCI-H226 lung 93.7% | NCI-H322M lung 100% | HOP-62 NSCLC 95.7% | NCI-H460 lung 95.7% | HOP-92 NSCLC 76.6% | NCI-H522 lung 98% | A549/ATCC NSCLC 101% | 786-0 renal 98.7% | COLO 205 colon 102% | DU-145 prostate 112% | K-562 leukemia 61.6% | MALME-3M melanoma 87.9% | MDA-MB-231 breast 99.9% | SF-268 CNS 103% | SF-295 CNS 111% | SF-539 CNS 104% | UACC-257 melanoma 107% | M14 melanoma 99.4%

CC1(C)CCCN1CCCN1c2ccccc2Sc2ccc(Cl)cc21
inactive: NCI-H23 lung 72.5% | NCI-H226 lung 82.9% | NCI-H322M lung 74.1% | HOP-62 NSCLC 77% | NCI-H460 lung 60.8% | HOP-92 NSCLC 62.9% | NCI-H522 lung 76.6% | A549/ATCC NSCLC 83.8% | 786-0 renal 54.2% | COLO 205 colon 43.6% | DU-145 prostate 78.5% | K-562 leukemia 14.2% | MALME-3M melanoma 67.2% | MDA-MB-231 breast 45.5% | SF-268 CNS 76.3% | SF-295 CNS 68.2% | SF-539 CNS 78.2% | UACC-257 melanoma 105% | M14 melanoma 39.1%

CCOC(=O)c1ccc(Nc2ccnc(SCC(=O)c3ccc(C#N)cc3)n2)cc1
inactive: NCI-H23 lung 79.9% | NCI-H226 lung 61.4% | NCI-H322M lung 90.5% | HOP-62 NSCLC 63.4% | NCI-H460 lung 90.5% | HOP-92 NSCLC 105% | NCI-H522 lung 27% | A549/ATCC NSCLC 60.6% | 786-0 renal 78.4% | COLO 205 colon 70.8% | DU-145 prostate 79.4% | K-562 leukemia 50.6% | MALME-3M melanoma 80.9% | MDA-MB-231 breast 81.2% | SF-268 CNS 78% | SF-295 CNS 76.2% | SF-539 CNS 83% | UACC-257 melanoma 77.7% | M14 melanoma 50.5%

O=C(CN1CCOCC1)Nc1ccc2ncnc(Nc3ccc(Oc4cccc(C(F)(F)F)c4)c(Cl)c3)c2c1
inactive: NCI-H23 lung 68.8% | NCI-H226 lung 75% | NCI-H322M lung 16.6% | HOP-62 NSCLC 73.9% | NCI-H460 lung 64.1% | HOP-92 NSCLC 53% | NCI-H522 lung 26% | A549/ATCC NSCLC 51.2% | 786-0 renal 65.3% | COLO 205 colon 76.9% | DU-145 prostate 40.8% | K-562 leukemia 35% | MALME-3M melanoma 73.4% | MDA-MB-231 breast 60.1% | SF-268 CNS 59.6% | SF-295 CNS 63.5% | SF-539 CNS 78.8% | UACC-257 melanoma 83.3% | M14 melanoma 64%

CC1(C)CN(c2cnc(C(=O)Nc3cc(F)cc4cccnc34)cn2)CCN1
inactive: NCI-H23 lung 88.8% | NCI-H226 lung 92.7% | NCI-H322M lung 85.4% | HOP-62 NSCLC 91.8% | NCI-H460 lung 82.5% | HOP-92 NSCLC 64.6% | NCI-H522 lung 41% | A549/ATCC NSCLC 92.5% | 786-0 renal 78.9% | COLO 205 colon 19.7% | DU-145 prostate 101% | K-562 leukemia 36.3% | MALME-3M melanoma 47.5% | MDA-MB-231 breast 58% | SF-268 CNS 74.6% | SF-295 CNS 97.8% | SF-539 CNS 83.7% | UACC-257 melanoma 93.5% | M14 melanoma 70.8%

Cc1cccc(C)c1-c1cc(Cc2ccc(Cl)cc2)c(=O)[nH]n1
inactive: NCI-H23 lung 84.9% | NCI-H226 lung 97.3% | NCI-H322M lung 111% | HOP-62 NSCLC 99.4% | NCI-H460 lung 109% | HOP-92 NSCLC 78.6% | NCI-H522 lung 95.3% | A549/ATCC NSCLC 37% | 786-0 renal 104% | COLO 205 colon 108% | DU-145 prostate 105% | K-562 leukemia 89.5% | MALME-3M melanoma 111% | MDA-MB-231 breast 94.3% | SF-268 CNS 93.6% | SF-295 CNS 104% | SF-539 CNS 111% | UACC-257 melanoma 42.3% | M14 melanoma 114%

COc1ccc(NC(=O)c2sc3nc(C)c(C(O)c4ccc(OC)cc4)cc3c2N)cc1 (stereo not given)
inactive: NCI-H23 lung 36.2% | NCI-H226 lung 63.5% | NCI-H322M lung 51.3% | HOP-62 NSCLC 31.8% | HOP-92 NSCLC 57.6% | A549/ATCC NSCLC 23% | 786-0 renal 53.3% | DU-145 prostate 25.6% | MALME-3M melanoma 63.7% | MDA-MB-231 breast 22.1% | SF-268 CNS 42% | UACC-257 melanoma 60.4% | M14 melanoma 24.7%
active: NCI-H460 lung 9.03% | NCI-H522 lung 5.14% | COLO 205 colon -6.28% | K-562 leukemia 9.99% | SF-295 CNS -1.07% | SF-539 CNS -11.4%

COc1cc(OC)c(/C=C/C(=O)c2ccc(Nc3ncnc4ccccc34)cc2)c(OC)c1
active: NCI-H226 lung -17.3% | HOP-62 NSCLC -54.5% | NCI-H460 lung -23.1% | HOP-92 NSCLC -16.4% | NCI-H522 lung -51.4% | 786-0 renal -13.2% | COLO 205 colon 6.02% | DU-145 prostate -26.5% | K-562 leukemia 4.41% | MALME-3M melanoma -39.8% | MDA-MB-231 breast -19.9% | SF-268 CNS -71.9% | SF-295 CNS -47.7% | SF-539 CNS -56.6% | UACC-257 melanoma -12% | M14 melanoma -15.5%
inactive: NCI-H23 lung 17% | NCI-H322M lung 11.5% | A549/ATCC NSCLC 12.2%

— PubChem BioAssay (NCI)
